According to PubChem BioAssay AID504333 (National Center for Advancing Translational Sciences (NCATS), 2011):
About 16,000 (4.4%) of roughly 360,000 compounds were called active. About 9% were inconclusive and are not listed. The sample holds actives, similar compounds and a random draw of the others, so the mix is not that of the screen. Values without a mark were called inactive. Calls come from the whole dose curve; as a rule, active = well fitted inhibition curve with a large enough effect; inconclusive = small, poorly fitted or top-dose-only effect; inactive = no such curve, though single readings can be large or run the other way.

Target: Bromodomain adjacent to zinc finger domain protein 2B (Homo sapiens) (UniProt Q9UIF8)
Sequence (Q9UIF8 whole entry, looked up, the tested form may be a part): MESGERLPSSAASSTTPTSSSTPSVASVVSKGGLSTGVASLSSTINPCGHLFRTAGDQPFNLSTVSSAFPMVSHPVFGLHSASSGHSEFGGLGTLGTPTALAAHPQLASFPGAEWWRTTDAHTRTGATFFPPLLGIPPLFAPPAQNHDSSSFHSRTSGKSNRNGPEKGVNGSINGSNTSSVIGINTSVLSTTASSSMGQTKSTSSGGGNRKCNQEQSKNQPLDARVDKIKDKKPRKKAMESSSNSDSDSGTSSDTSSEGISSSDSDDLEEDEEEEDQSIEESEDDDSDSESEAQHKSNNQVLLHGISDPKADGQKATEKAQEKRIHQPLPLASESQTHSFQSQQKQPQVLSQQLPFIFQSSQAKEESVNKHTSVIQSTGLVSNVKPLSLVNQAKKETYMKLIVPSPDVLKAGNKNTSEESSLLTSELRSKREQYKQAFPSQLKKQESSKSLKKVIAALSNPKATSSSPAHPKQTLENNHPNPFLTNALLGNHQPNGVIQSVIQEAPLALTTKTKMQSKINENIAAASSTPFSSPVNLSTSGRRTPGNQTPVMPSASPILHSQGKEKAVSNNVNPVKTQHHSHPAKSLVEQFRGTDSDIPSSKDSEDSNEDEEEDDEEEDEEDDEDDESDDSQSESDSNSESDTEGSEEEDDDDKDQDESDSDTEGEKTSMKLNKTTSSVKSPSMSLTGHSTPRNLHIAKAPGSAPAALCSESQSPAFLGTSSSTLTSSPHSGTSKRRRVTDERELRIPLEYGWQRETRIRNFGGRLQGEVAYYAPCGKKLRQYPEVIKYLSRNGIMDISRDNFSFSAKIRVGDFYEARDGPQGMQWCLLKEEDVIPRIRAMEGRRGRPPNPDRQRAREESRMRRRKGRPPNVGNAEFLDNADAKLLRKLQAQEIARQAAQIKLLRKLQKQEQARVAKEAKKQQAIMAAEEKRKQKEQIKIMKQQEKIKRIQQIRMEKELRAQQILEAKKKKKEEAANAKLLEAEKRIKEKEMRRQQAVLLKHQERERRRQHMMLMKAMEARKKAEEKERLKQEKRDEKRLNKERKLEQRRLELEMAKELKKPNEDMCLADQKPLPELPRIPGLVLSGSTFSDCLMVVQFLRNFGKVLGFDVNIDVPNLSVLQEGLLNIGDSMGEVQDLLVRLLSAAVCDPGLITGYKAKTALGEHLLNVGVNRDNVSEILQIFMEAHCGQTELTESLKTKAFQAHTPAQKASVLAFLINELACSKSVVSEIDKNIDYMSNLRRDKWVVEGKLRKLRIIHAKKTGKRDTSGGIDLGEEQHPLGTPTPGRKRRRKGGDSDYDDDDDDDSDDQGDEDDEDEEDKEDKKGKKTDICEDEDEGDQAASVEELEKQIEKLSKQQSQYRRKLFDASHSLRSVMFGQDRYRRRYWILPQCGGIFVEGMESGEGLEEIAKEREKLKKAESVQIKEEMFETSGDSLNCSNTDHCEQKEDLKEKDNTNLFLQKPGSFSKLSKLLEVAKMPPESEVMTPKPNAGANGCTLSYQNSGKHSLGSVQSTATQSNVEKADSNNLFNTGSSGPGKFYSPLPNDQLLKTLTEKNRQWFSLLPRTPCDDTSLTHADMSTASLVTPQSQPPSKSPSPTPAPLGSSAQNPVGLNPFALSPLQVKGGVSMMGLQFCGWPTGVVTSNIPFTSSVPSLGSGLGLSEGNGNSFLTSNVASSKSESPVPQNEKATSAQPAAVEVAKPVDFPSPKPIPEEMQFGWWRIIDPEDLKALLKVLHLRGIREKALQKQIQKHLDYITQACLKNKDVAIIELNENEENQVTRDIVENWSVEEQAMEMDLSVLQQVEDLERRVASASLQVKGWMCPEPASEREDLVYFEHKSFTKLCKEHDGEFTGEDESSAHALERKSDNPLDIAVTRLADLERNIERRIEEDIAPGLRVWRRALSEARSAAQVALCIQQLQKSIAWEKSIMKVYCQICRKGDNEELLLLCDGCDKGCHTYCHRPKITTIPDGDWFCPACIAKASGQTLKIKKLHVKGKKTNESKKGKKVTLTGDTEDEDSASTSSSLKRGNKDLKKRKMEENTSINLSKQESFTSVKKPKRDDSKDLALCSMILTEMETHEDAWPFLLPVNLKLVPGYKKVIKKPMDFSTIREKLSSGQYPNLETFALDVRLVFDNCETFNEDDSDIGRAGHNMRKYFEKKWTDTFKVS
Assay: qHTS Assay for Inhibitors of BAZ2B; note: nearly all actives have a fitted effect of over 60% in size
Settings: AlphaScreen BAZ2B-H3K14Ac peptide displacement; series mostly up to 114 µM; activity change, negative = inhibition: at the top concentration
Summary of the method: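 AlphaScreen displacement of biotin-H3(5-23)K14Ac peptide (50 nM final) from BAZ2B (50 nM final) in PBS pH 7.4, 0.01% Tween-20; complex preformed 30 min RT, then compounds (top 110 uM) 30 min RT, beads 20 min dark.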
% is set by controls: 0 for no effect and ±100 for the full control effect; potency is the fitted concentration of half-maximal effect.

| Compound | activity change, negative = inhibition | Potency |
| --- | --- | --- |
| CCOc1ccc(CCNC(=O)c2cc3c(=O)n(C)c4ccccc4c3n2C)cc1 | -3.88% | – |
| CN(C)c1ccc(/C=C/C(=O)c2ccc(C(C)(C)C)cc2)cc1[N+](=O)[O-] | – | 8.91 µM (active) |
| Cc1cc(C)cc(Nc2ncnc3onc(-c4ccc(F)cc4)c23)c1 | 15.2% [at 57.1 µM] | – |
| CN1C2CCC1CC(NC(=O)c1ccc([N+](=O)[O-])cc1)C2 (stereo unspecified) | -7.51% | – |
| O=C(NC(=S)Nc1ccccc1C(=O)O)c1ccc(-c2ccc(Br)cc2)o1 | – | 44.7 µM (active) |
| CCOc1c(Br)cc(/C=C2\C(=O)N(CCC#N)N=C2C)cc1OC | -0.0526% | – |
| CCCCN1C(=O)/C(=C2/C=CC=CN2C)SC1=S | – | 44.7 µM (active) |
| Cc1c2cnn(-c3ccccc3)c(=O)c2c(C)n1C(C)C(=O)Nc1ccc(Br)cc1F (stereo unspecified) | -11.3% | – |
| N#Cc1c(Cl)nc(-c2cccnc2)nc1-c1ccccc1 | – | 70.8 µM (active) |
| O=C(CSc1nc2ccccc2nc1Cc1ccccc1)N1CCCCC1 | 36% | – |
| COc1ccc(C)cc1NC(=O)CCc1c(C)nn(-c2ccc(N3CCOCC3)nn2)c1C | -14.2% | – |
| CCC(Sc1nc2n[nH]c(C)c2c(=N)n1-c1ccccc1Cl)C(=O)N(CC)CC (stereo unspecified) | 4.48% | – |
| Cc1ccc(C(=O)NC(=S)Nc2ccc(N3CCOCC3)cc2)cc1 | – | 14.1 µM (active) |
| Cc1cccc(N2CCN(C(=O)Cn3ncc4c5ccccc5n(C)c4c3=O)CC2C)c1 (stereo unspecified) | 1.15% | – |
| COc1ccccc1N1CCN(c2ccc(=O)n(CC(=O)NCc3ccc(OC(C)C)cc3)n2)CC1 | -12.3% | – |
| Cc1ccc(SCC(=O)Nc2ccc3oc(-c4ccccc4F)nc3c2)cc1 | -16.5% | – |
| COc1ccc(N2CCN(Cc3ccc(Br)s3)CC2)cc1 | – | 17.8 µM (active) |
| COc1ccc(-c2oc3ncn(Cc4ccco4)c(=N)c3c2-c2ccc(OC)cc2)cc1 | – | 28.2 µM (active) |
| COc1ccccc1-c1nc(C(F)(F)F)c(OC)o1 | 14.6% | – |
| CCN(CC)c1ccc(NC(=O)CN2C(=O)c3cccnc3Oc3ccc(Cl)cc32)c(C)c1 | 2.11% | – |
| CCOc1ccccc1NC(=O)CN1CCN(S(=O)(=O)c2ccc(Br)cc2)CC1 | 7.77% [at 57.1 µM] | – |

| Compound | activity change, negative = inhibition | Potency |
| --- | --- | --- |
| O=C(Nc1nnc(CCOCCOCCc2nnc(NC(=O)c3ccco3)s2)s1)c1ccco1 | -25.7% | – |
| O=C(Cn1ncc2c3ccccc3n(Cc3ccccc3)c2c1=O)NC1CCCCCC1 | -0.79% | – |
| COc1ccc(CCC(=O)NCCc2csc(-c3ccc(Cl)cc3)n2)cc1 | -4.25% | – |
| COc1ccccc1OCC(=O)OCc1cc(-c2ccco2)on1 | 12.1% | – |
| O=C(NCCCc1ccccc1)c1ccc2c(c1)sc1nc(-c3ccc(F)cc3)cn12 | -22.3% | – |
| O=S(=O)(N/N=C\c1cccn1-c1ccccc1)c1ccc2ccccc2c1 | – | 35.5 µM (active) |
| CCOC(=O)c1ccc(NC(=O)c2ncn(-c3ccccc3)n2)cc1 | 1.63% | – |
| CCOC(=O)C1CCCN(C(=O)Cn2ncc3c(C)n(Cc4ccc(F)cc4)c(C)c3c2=O)C1 (stereo unspecified) | 9.72% | – |
| COc1ccc(OC)c(-c2csc(NC(=O)COC(=O)C3CC3)n2)c1 | -31.5% | – |
| COc1c(O)cc2oc(-c3ccc(O)c(O)c3)cc(=O)c2c1O | – | 50.1 µM (active) |
| COc1cc(OC)cc(C(=O)NCCSCc2ccco2)c1 | 1.54% | – |
| O=C(CCS(=O)(=O)c1ccc2c(c1)NC(=O)CO2)Nc1cccc(C(F)(F)F)c1 | -2.62% | – |
| CCN(C(=O)c1sc2cc(OC)ccc2c1Cl)c1ccccc1 | 31% | – |
| COc1ccc2c(c1OC)C(=O)N(c1ccc(O)cc1)C2 | -18.2% | – |
| Cc1ccc(Cl)cc1NC(=O)CCS(=O)(=O)c1ccc(Br)s1 | -11.7% | – |
| Cc1nc2ccccc2nc1N/N=C/c1ccc(O)cc1O | – | 25.1 µM (active) |
| CC1=C(c2ccc(C)c(C)c2)S(=O)(=O)NC1=NCc1ccccc1Cl | -20.8% | – |
| COc1ccc(OCCCn2c(C)nc3cc(C)c(C)cc32)cc1 | -28.9% | – |
| CC(C)CCN(C(=O)Nc1ccc(Cl)c(Cl)c1)C(C)c1cccs1 (stereo unspecified) | 72% | – |
| COC(=O)c1scc(-c2ccccc2)c1S(=O)(=O)Nc1ccccc1 | 4.54% | – |
| O=c1c2ccccc2c(-c2ccc(Br)cc2)nn1Cc1ccccc1 | 1.98% | – |

| Compound | activity change, negative = inhibition | Potency |
| --- | --- | --- |
| CC(C)c1ccc(NC(=O)c2cc(S(=O)(=O)N3CCc4ccccc4C3)ccc2F)cc1 | 6.06% | – |
| COc1ccc(N2C(=O)CS(=O)(=O)C23C(=O)N(Cc2ccc(C)cc2)c2ccccc23)cc1Cl (stereo unspecified) | 1.71% [at 57.1 µM] | – |
| COc1cccc(N2CCN(S(=O)(=O)c3ccc4c(c3)CCCN4C(C)=O)CC2)c1 | -16.9% | – |
| O=C(NCCSc1ccccc1)c1ccco1 | 46.4% | – |
| Cc1c(C)c(C)c2[nH]c(=S)[nH]c2c1C | -9.72% | – |
| CCOc1ccccc1CNS(=O)(=O)c1cc(-c2cc(C)no2)ccc1C | 0.315% | – |
| CCOC(=O)c1cccc(NC(=O)Cn2cnc3nc4c(cc3c2=O)CCCC4)c1 | 0.226% | – |
| CCOC(=O)C(Cc1ccc(N)cc1)N1C(=O)c2ccccc2C1=O (stereo unspecified) | -37.5% | – |
| CCc1ccccc1NC(=O)CSc1nnc(-c2ccccc2)c(-c2ccccc2)n1 | -21.5% | – |
| O=[N+]([O-])c1ccc(F)cc1Oc1nc(-c2cccnc2)nc2ccccc12 | -16.4% | – |
| CCOc1cc(CNn2c(C)nnc2SCC(=O)NC(C)(C)C)ccc1OCC(=O)NC(C)(C)C | 0.418% | – |
| O=C(Cc1ccc(S(=O)(=O)N2CCOCC2)s1)NCCC(c1ccccc1)c1ccccc1 | -36.3% | – |
| CC(C)c1ccc(S(=O)(=O)Nc2ccc(O)c(Sc3nc4ccccc4s3)c2)cc1 | – | 25.1 µM (active) |
| O=C(NCc1ccc(Cl)cc1)NCc1ccc(Cl)cc1 | -10.7% | – |
| CCCCOc1ccc(Cn2c(=O)oc3ccc(C)cc32)cc1OC | 71.6% | – |
| Cc1ccccc1NC(=O)Nc1ccccc1N1CCCCC1 | -6.52% | – |
| CC1Cc2cc(S(=O)(=O)CCC(=O)NCc3ccc(Cl)cc3)ccc2N1C(=O)C1CC1 (stereo unspecified) | -0.78% | – |
| CCc1nnc(NC(=O)c2nc3nccc(C)n3n2)s1 | – | 70.8 µM (active) |
| CCCn1ccc2c(OCC(=O)NCc3ccc(F)cc3)cccc2c1=O | 2.51% | – |
